Source: PubChem BioAssay (National Center for Advancing Translational Sciences (NCATS))
A selection: hits, their analogues and other compounds. The true share with any hit is near 9.8%.
HttQ103 aggreg: mutant huntingtin aggregation inhibition. PC12 HttQ103-GFP aggregates, Acumen cytometry, 40 h. Potency, µM (top dose mostly 46.1 µM), for the others: at the top dose activity change, negative = inhibition, actives largely listed as inhibitors. 1.1% of 220,000 active. AID 1688; note: potency is the fitted concentration of half-maximal effect; % is set by controls: 0 for no effect and ±100 for the full control effect; nearly all actives have a fitted effect of over 60% in size
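PC12 cells stably carrying ecdysone-inducible HTT exon 1 Q103–GFP were induced with tebufenozide (100 nM final) and treated with library compounds in titration. GFP aggregates in lysates were counted by laser scanning cytometry.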
JMJD2E inh: blocks human JMJD2E demethylase activity; B2RXH2; JMJD2E catalytic domain, FDH-coupled NADH fluorescence (FDH is formaldehyde dehydrogenase); Potency, µM (titrated, usually from 57.1 µM), inactives show at the top dose activity change, negative = inhibition, most hits filed as inhibitors; 1.6% of 230,000 active; active = well fitted inhibition curve with a large enough effect, not every such curve was filed as active; inconclusive = small, poorly fitted or top-dose-only effect, or another doubt; inactive = no such curve, though single readings can be large or run the other way;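 note: potency is the fitted concentration of half-maximal effect; 0% = wells with enzyme and -100% = buffer wells without enzyme; nearly all actives have a fitted effect of over 50% in size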
Target sequence (B2RXH2 1-337 limits assumed): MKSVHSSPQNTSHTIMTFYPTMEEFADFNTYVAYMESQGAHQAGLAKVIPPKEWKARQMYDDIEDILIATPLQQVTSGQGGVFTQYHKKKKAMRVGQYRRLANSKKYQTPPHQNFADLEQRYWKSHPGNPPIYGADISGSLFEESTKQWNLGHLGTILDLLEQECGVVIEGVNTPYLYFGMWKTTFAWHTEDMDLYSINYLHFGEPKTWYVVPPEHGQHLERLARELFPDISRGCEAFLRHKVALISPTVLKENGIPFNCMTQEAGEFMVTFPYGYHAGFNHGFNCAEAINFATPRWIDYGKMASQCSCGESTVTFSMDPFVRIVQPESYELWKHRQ
HTT ATP protect: cytoprotection in Huntington HTT-Q103 PC12 cell model; PC12 HTT-Q103 induced, cytoprotection, ATP luminescence, 40 h; Potency, µM (top dose mostly 56.4 µM), for the others: cytoprotection (ATP increase), most hits filed as activators; 0.14% of 230,000 active; AID 1471; note: potency is the fitted concentration of half-maximal effect; % of control where 0% means no effect; nearly all actives have a fitted effect of over 45% in size
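Compounds added alongside 100 nM tebufenozide, which induces toxic Q103 huntingtin exon 1-GFP in stable PC12 cells; surviving cells quantified by luminescent ATP measurement. Medium: phenol red-free DMEM, 5% equine and 5% calf serum.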
ALDH1A1 block: inhibitors of human aldehyde dehydrogenase 1A1 | Potency, µM (series often up to 75.3 µM), for the others: at the highest dose activity, negative = inhibition, hits mostly inhibitors | Purified ALDH1A1, NADH fluorescence, propionaldehyde substrate | P00352 | 7.3% of 220,000 active; active = well fitted inhibition curve with a large enough effect, not every such curve was filed as active; inconclusive = small, poorly fitted or top-dose-only effect, or another doubt; inactive = no such curve, though single readings can be large or run the other way;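 note: potency is the fitted concentration of half-maximal effect; plate controls were no enzyme wells and a reference inhibitor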
CBFb-RUNX1 inh: CBF-beta/RUNX1 interaction disruption; Q01196+Q13951; AlphaScreen CBFb-His/RUNX1-biotin binding, biochemical; Potency, µM (titrated, usually from 59.8 µM), inactives show top-dose activity, negative = inhibition, hits mostly inhibitors; 230,000 tested, under 10 active; AID 1477; note: % of control where 0% means no effect
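Room-temperature protein-protein interaction test with 30 nM each of His-tagged CBF-beta and biotinylated RUNX1, 15 min with compound, then 90 min with nickel plus streptavidin beads. Signal read in AlphaScreen mode.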
HPGD inh: inhibitors of human 15-hydroxyprostaglandin dehydrogenase (HPGD); P15428; 4.3% of 150,000 active; purified HPGD, NADH fluorescence kinetic, PGE2 substrate; Potency, µM, without a hit: top-dose activity change, negative = inhibition, most hits filed as inhibitors; AID 894; active = well fitted inhibition curve with a large enough effect, not every such curve was filed as active; inconclusive = small, poorly fitted or top-dose-only effect, or another doubt; inactive = no such curve, though single readings can be large or run the other way; note: potency is the fitted concentration of half-maximal effect; % is set by controls: 0 for no effect and ±100 for the full control effect
Target sequence (P15428 whole entry, looked up): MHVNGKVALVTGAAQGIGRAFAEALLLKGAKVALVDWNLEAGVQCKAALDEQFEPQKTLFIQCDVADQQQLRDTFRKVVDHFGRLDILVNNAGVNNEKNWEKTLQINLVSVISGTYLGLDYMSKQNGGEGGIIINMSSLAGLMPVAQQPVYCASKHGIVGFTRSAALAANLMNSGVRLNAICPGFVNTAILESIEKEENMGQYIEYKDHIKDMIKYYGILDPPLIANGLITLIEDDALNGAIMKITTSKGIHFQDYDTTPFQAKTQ
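NADH formation kinetics: reaction with 30 uM PGE2 and 1 mM NAD+ (final), 20 nM enzyme, Tris-HCl pH 8 with Tween 20, after 15 min compound preincubation at room temperature. Fluorescence change, last versus first of five reads.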
Starred values were filed as active, the others as inactive; ? = inconclusive; nt = no result given; [ ] = remark or other dose. Unless noted, calls come from the whole dose curve; as a rule, active = well fitted curve in the direction sought with a large enough effect; inconclusive = small, poorly fitted or top-dose-only effect, or another doubt; inactive = no such curve, though single readings can be large; an effect the other way counts as inactive or inconclusive.

SMILES	HttQ103 aggreg	JMJD2E inh	HTT ATP protect	ALDH1A1 block	CBFb-RUNX1 inh	HPGD inh
CC1Cc2ccccc2N1C(=O)CSc1nc2ccccc2s1 (centres undefined)	-4%	0%	?	-5%	?	-17%
Cc1ccc(OCCN2CCN(C(=O)CCC(=O)Nc3nnc(CC(C)C)s3)CC2)cc1	22%[9.22 µM]	-1%	37%[10 µM]	nt	5%	nt
CN(c1ccc(OCC(=O)OCC(=O)Nc2ccccc2)cc1)S(=O)(=O)c1cccs1	1.3µM*	-1%	-80%[1.9 µM]	-8%	-7%	-16%
O=C(NCc1ccco1)c1ccc(S(=O)(=O)N2CCOCC2)cc1	18%	-8%	-4%	16µM*	?	16µM*
CC1CCN(c2ncnc3ccccc23)CC1	22µM*	7%	24%[10 µM]	6%	-5%	-12%
C=C1c2ccccc2O[C@H](C(=O)OCC)[C@@H]1C1CCCCC1 (tested in a mixture with another compound)	nt	nt	-37%	?	5%[89.1 µM]	?
O=C(c1cccc(Cl)c1)C1CCCN(Cc2ccc(N3CCNC3=O)cc2)C1 (centres undefined)	-8%[9.22 µM]	-13%	-1%[10 µM]	-11%	2%	nt
O=C(O)CNC(=S)N(Cc1ccccc1Cl)C1CCCC1	8%	19%	-24%	5%	2%	nt
CCN(C(=O)COC(=O)c1c(C)c(-c2ccccc2)nc2ccccc12)C1CCS(=O)(=O)C1 (centres undefined)	-6%[9.22 µM]	-9%	15%[10 µM]	nt	12%	nt
O=c1c(C(c2ccc(F)cc2)c2c(O)nc3n(c2=O)CCCS3)c(O)nc2n1CCCS2	26%[9.22 µM]	-2%	21%[10 µM]	nt	4%	nt
COc1cccc(NC(=O)CSc2ncnc3c2oc2ccccc23)c1	-5%	-4%	-23%	-3%	1%	-14%
O=C(Sc1nnnn1C1CCCCC1)c1cccs1	-9%	?	-6%[0.074 µM]	10µM*	15%	25µM*
CS(=O)(=O)Nc1ccc(C(=O)NCCSCc2ccccc2)cc1	-14%[9.22 µM]	?	-16%[10 µM]	11µM*	1%	nt
C=CCOC(=O)/C(=C/c1ccco1)NC(=O)/C=C/c1ccccc1	10%	4%	8%[10 µM]	16µM*	-1%	-29%
COc1cccc(CNc2cc(CSc3ccc(Cl)cc3)nc(C)n2)c1	-47%	3%	-8%	-5%	5%	-8%
CCNc1ncc2nc(-c3cccs3)c(=O)n(CCC#N)c2n1	nt	nt	-52%	?	nt	nt
COc1ccc(NC(=S)c2ccncc2)cc1	-17%	-4%	18%[10 µM]	-1%	-18%	-5%
CCCCCCNC(=O)N[C@H](C(=O)NCCC[C@H]1CN2C(=NC[C@H]2C)N1CCC(c1ccccc1)c1ccccc1)C(C)O (some centres undefined)	-32%[9.22 µM]	20µM*	-9%[10 µM]	nt	-5%	nt
CC(=O)N1CCc2cc(N=NC3=C(O)CC(C)(C)CC3=O)ccc21	9%	-5%	-12%[10 µM]	?	-13%	nt
O=c1oc2ccccc2c(NCc2ccccc2)c1[N+](=O)[O-]	-10%	0%	0%[10 µM]	11µM*	-18%	25µM*
CC(C)C[C@H](N)CSSC[C@@H](N)CC(C)C	nt	-2%	-26%[1.9 µM]	2%	4%	-3%
CCOc1nc(NCc2ccco2)nc(Nc2ccc(OC)cc2)n1	-29%	-1%	-30%[10 µM]	20µM*	-15%	-13%
O=C(Oc1ccc2c(-c3ccccc3)cc(=O)oc2c1)c1cccs1	-22%	-7%	10%[10 µM]	11µM*	12%	?
O=C(c1ccc(-c2ccccc2)cc1)N1CCCC1	3%	0%	-18%	-15%	2%	1.6µM*
COc1ccc(-n2nnc3c(=O)n(CC(=O)NCC4CCCO4)cnc32)cc1 (centres undefined)	?	-10%	-8%[0.074 µM]	?	8%	?
SMILES	HttQ103 aggreg	JMJD2E inh	HTT ATP protect	ALDH1A1 block	CBFb-RUNX1 inh	HPGD inh
CCn1c2ccc(C)cc2c2nnc(SCCN3CCOCC3)nc21	-5%[9.22 µM]	-13%	11%[10 µM]	25µM*	-1%	nt
O=C(c1ccccc1)N(Cc1ccc(F)cc1)C1CCS(=O)(=O)C1 (centres undefined)	-2%	10%	-9%[0.074 µM]	?	9%	2%
COc1ccc(S(=O)(=O)Nc2cc(C(=O)NCCC(C)C)ccc2N2CCOCC2)cc1	8%	-4%	-14%	14µM*	5%	-1%
COc1cccc(CC(NC(C)=O)C(=O)NC2CCN(c3nnnn3-c3ccccc3)CC2)c1 (centres undefined)	4%	16%	-2%	14µM*	3%	-6%
Cc1ccc2[nH]c(=O)c(CNC(C)(C)C)cc2c1	7%	?	-17%[0.074 µM]	?	3%	?
O=C(CSc1nc2c(sc3ccccc32)c(=O)n1Cc1ccco1)NCC1CCCO1 (centres undefined)	-2%	?	5%[10 µM]	18µM*	9%	5%
CCOC(=O)c1[nH]c2ccc(OC)cc2c1NC(=S)N1CCN(c2ccccc2)CC1	-8%	-1%	-33%[10 µM]	25µM*	-6%	-18%
Cc1cc(NC(=O)c2ccc([N+](=O)[O-])o2)ccc1NC(=O)c1ccco1	?	7%	-38%	25µM*	1%	nt
c1nc2sc3c(c2c2nnnn12)CCCC3	10µM*	?	6%[1.9 µM]	?	3%	?
COCCNC(=O)CN1C(=O)NC2(CCCCCC2)C1=O	-3%	4%	5%	0%	-2%	nt
COC(=O)c1ccc(=O)n(Cc2ccco2)c1	20%	32µM*	-10%[10 µM]	-13%	21%	-7%
CCc1ccc(NCCC(=O)c2ccc(Cl)cc2)cc1	7%	9%	-14%	1.6µM*	4%	-7%
COc1ccc(O)c(-c2[nH]ncc2C(=O)c2ccccc2C)c1	-24%	-5%	2%	13µM*	-10%	-11%
Cc1ccc(C(=O)Oc2ccc3c(c2)ncn3C)cc1	5%	3%	-35%	-13%	4%	7.9µM*
CCN(CC)C(=O)CSc1nc2ccc(NC(=O)CSc3nnc(COc4ccccc4C)n3C)cc2s1	4%	-2%	-5%	?	-9%	20µM*
CC1=NN(C(N)=S)C(=O)C1N=Nc1c(C)cc(C)cc1C (centres undefined)	1%[9.22 µM]	5%	17%	-14%	-10%	-21%
O=C(CCC(=O)Nc1ccccc1)NNC(=O)c1ccco1	-8%	1%	7%[10 µM]	12%	2%	-3%
CCn1c(=O)cc(OCC(=O)N2CCCCCC2)c2ccccc21	?	-4%	-10%	?	2%	32µM*
O=C(NO)c1ccccc1O	12%	10µM*	nt	4%	9%	-7%
